Shown are actives, neighbours in structure and some others; about 2.8% of the full set was active somewhere.
HEK293 tox: cytotoxic in the GLP-1 receptor inverse agonist counter-screen. HEK293 cAMP-luciferase reporter cells, luminescence, 24 h. hit rate 0.13% among 410,000. Potency, µM (doses to about 38.3 µM), inactives show at the top dose activity change, negative = inhibition, most hits filed as inhibitors. AID 624418;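 also: loss of luciferase light is scored as toxicity; potency is read from the fitted curve at half-maximal effect; % is scaled to controls: 0 for no effect and ±100 for the full control effect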
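Step one: seed cells (200 cells/uL, DMEM with 10% Nu serum, 1% pen-strep). Step two: 12-hour incubation at 37 deg C. Step three: pin 23 nL compound, incubate 24 hr. Step four: add luciferase reagent, read luminescence 12 min later.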
KCNH2 3.1 block: KCNH2 3.1 (human) potassium channel inhibition. U2OS KCNH2 3.1, thallium flux FluxOr; hits give low values. activity change, % (tested at about 1.8 µM). hit rate 0.95% among 340,000;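 active = maximum activity change below -70%; inconclusive = maximum activity change from -70% to -50%; inactive = maximum activity change above -50%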;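 also: thallium influx rate constant from kinetic fluorescence after stimulation buffer; % is scaled to controls: 0 for no effect and ±100 for the full control effect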
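FluxOr-based Tl+ influx in U2OS cells transduced with KCNH2 3.1 virus; rate constants normalized to DMSO controls.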
GLP1R ag: agonists of human GLP-1 receptor; P43220; HEK293 GLP-1R CRE-luciferase, luminescence, 4-6 h; cells express a hypersensitive GLP-1R form; Potency, µM (titrated, usually from 45.6 µM), for the others: at the highest dose activation, actives largely listed as activators; hit rate 0.007% among 380,000; also: potency is read from the fitted curve at half-maximal effect; % of control where 0% means no effect
hERG WT inh: inhibitors of human wildtype KCNH2 potassium channel. U2OS, BacMam KCNH2, thallium flux FluxOr; hits give low values. Q12809. activity change, % at 1.84 µM. hit rate 0.37% among 340,000. AID 720551;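 active = maximum activity change below -70%; inconclusive = maximum activity change between -70% and -50%; inactive = maximum activity change above -50%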; also: % is scaled to controls: 0 for no effect and ±100 for the full control effect
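U2OS cells transduced with wild-type KCNH2 virus are loaded with FluxOr dye for 45 min, and thallium flux is measured in kinetic reads before and after stimulation buffer. Rate constants are normalized to DMSO controls.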
GLP1R inv ag: GLP-1 receptor (human) inverse agonism. Potency, µM (titrated, usually from 38.3 µM), inactives show top-dose activity change, negative = inhibition, hits mostly inhibitors. AID 624417. hit rate 1.6% among 410,000. P43220. HEK293 GLP-1R CRE-luciferase, luminescence, 24 h; GLP-1R form is constitutively active; also: potency is read from the fitted curve at half-maximal effect; % is scaled to controls: 0 for no effect and ±100 for the full control effect; nearly all actives have a fitted effect of over 55% in size
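Cells are plated, allowed 12 hours at 37 deg C, then treated with compounds for 24 hr before luciferase detection reagent is added and luminescence is read after 12 min at room temperature. The HEK293 line carries constitutively active GLP-1R with a cAMP-responsive reporter.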
GLS inhibitor: inhibitors of human glutaminase (GLS); O94925; GLS enzymatic activity, qHTS titration; Potency, µM (series often up to 45.5 µM), for the others: at the top dose activity change, negative = inhibition, usual class: inhibitors; hit rate 0.21% among 410,000; AID 624170; also: potency is read from the fitted curve at half-maximal effect; % is scaled to controls: 0 for no effect and ±100 for the full control effect
Target sequence (O94925 whole entry, looked up): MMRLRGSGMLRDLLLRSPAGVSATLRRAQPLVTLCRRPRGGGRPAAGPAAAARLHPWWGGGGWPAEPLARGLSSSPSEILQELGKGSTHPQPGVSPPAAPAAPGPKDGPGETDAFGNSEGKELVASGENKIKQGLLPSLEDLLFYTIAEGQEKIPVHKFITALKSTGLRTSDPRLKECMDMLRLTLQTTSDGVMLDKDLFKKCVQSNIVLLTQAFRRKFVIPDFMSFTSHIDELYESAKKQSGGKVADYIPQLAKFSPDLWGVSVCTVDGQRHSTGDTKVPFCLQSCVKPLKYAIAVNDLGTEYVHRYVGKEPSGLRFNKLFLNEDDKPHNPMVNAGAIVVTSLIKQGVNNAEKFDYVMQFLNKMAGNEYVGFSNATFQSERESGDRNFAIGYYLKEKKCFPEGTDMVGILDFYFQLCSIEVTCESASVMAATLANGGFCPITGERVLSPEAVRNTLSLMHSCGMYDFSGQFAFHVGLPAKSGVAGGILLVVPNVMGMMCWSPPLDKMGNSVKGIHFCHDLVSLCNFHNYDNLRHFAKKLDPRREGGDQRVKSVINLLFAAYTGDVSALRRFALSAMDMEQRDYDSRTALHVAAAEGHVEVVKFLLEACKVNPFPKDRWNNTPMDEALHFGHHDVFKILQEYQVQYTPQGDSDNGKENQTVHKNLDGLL
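Human kidney-isoform GLS in 45 mM KH2PO4 pH 8.2, 0.02% Tween-20, with compound, started with 1mM L-Glutamine (added stock). Glutamate oxidase/HRP/Amplex red coupled fluorescence read at start and after 30 min at RT.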
* = called active by the depositor; ? = inconclusive; nt = no result shown; ! = repeats disagree; [ ] = dose if it differs, or a comment. Unless noted, calls follow the shape of the dose curve; as a rule, active = well fitted curve in the direction sought with a large enough effect; inconclusive = small, poorly fitted or top-dose-only effect, or another doubt; inactive = no such curve, though single readings can be large; an effect the other way counts as inactive or inconclusive.

SMILES	HEK293 tox	KCNH2 3.1 block	GLP1R ag	hERG WT inh	GLP1R inv ag	GLS inhibitor
O=C(Nc1ccccc1Cl)C1CCCN(c2ncnc3c2nc2n3CCCCC2)C1 (configuration not stated)	-14%	13	11%	-1	3.2µM*	-6%
CC(C)Sc1nc2ccccc2[nH]1	-2%	-110*	-6%	12	14%	-3%
CC(=O)Nc1ccc(NC(=O)c2ccc3c(c2)N(Cc2cccc(Cl)c2)C(=O)c2ccccc2S3=O)cc1 (configuration not stated)	-9%	nt	nt	nt	?	-6%
CCO[C@H]1OC(C(=O)NCc2nc3ccccc3[nH]2)=C[C@@H](C2CCCCC2)[C@@H]1CCCO	-45%	-11	4%	-4	10µM*	?
Cc1cc(C)c2c(CN3CCN(Cc4ccc5c(c4)OCO5)CC3)cc(=O)oc2c1C	-7%	-92*	-4%	24	?	0%
CCc1ccccc1Nc1nc2cc(Cl)c(Cl)cc2nc1-n1nc(C)cc1C	14%	nt	nt	nt	-1%	-4%
COc1ccc(Br)cc1CNC(=O)CCCn1c(=O)c2cccn2c2ccccc21	2%	nt	nt	nt	-21%	0%
Cc1ccc(-c2csc(N(CCCN(C)C)C(=O)c3ccco3)n2)cc1	?	-49	0%	7	?	-9%
COc1ccc(CN2CCN(CC(=O)Nc3ccccc3C(=O)NC3CC3)CC2)cc1F	8%	-104*	-6%	-93*	14%	1%
CN(C)CCCNc1ncnc2scc(-c3ccccc3)c12	0%	11	-4%	3	11µM*	82%
CC(=O)Nc1cccc(C(=O)NC2CCCc3c2cnn3-c2ccc(C(C)(C)C)cc2)c1 (configuration not stated)	-3%	-10	17%	11	?	-13%
CC(C)Cn1c(=O)c2ccccc2n2c(CCC(=O)N3CCN(c4ccccc4F)CC3)nnc12	-3%	nt	nt	nt	-12%	-2%
O=C(Oc1cccc2cccnc12)c1ccc2c(c1)OCCO2	-5%	20	11%	-7	4µM*	0%
Cc1c(Cl)cccc1NC(=O)CSc1ncc(S(=O)(=O)c2ccc(C(C)C)cc2)c(=O)[nH]1	-8%	nt	-1%	nt	7%	1%
NC(=O)[C@H]1CC2(CC(c3cccc(NC(=O)COc4ccc(Cl)cc4)c3)=NO2)CN1C(=O)C(c1ccccc1)c1ccccc1 (some centres not stated)	?	-9	-4%	1	5.6µM*	-3%
COc1ccc(CNC(=O)c2cc3cccc4c3n2CC(C)S4)c(OC)c1 (configuration not stated)	-11%	nt	nt	nt	7.9µM*	-8%
COc1cccc(CSc2nc3ccccc3c3nc(CCn4c(C)nc5ccccc54)nn23)c1	-1%	nt	nt	nt	17%	1%
COc1ccc(-c2oc3ccccc3c(=O)c2OC(C)=O)cc1	5%[0.307 µM]	1	-12%	5	5%[0.307 µM]	-23%
CCOc1ccc(OCC)c(NC(=O)c2cc(S(=O)(=O)N3CCCC3)cn2C)c1	24%	nt	nt	nt	2%	1%
O=C(COC(=O)c1ccc(O)cc1O)NC12CC3CC(CC(C3)C1)C2	-3%	3	0%	-4	?	11%
COc1cc2nc(SCc3cccc(Cl)c3)n3nc(CCn4nc(C)cc4C)nc3c2cc1OC	-5%	nt	-1%	nt	4%	-7%
COc1cc2c(cc1OC)CN(C1CC(=O)N(c3c(C)cccc3C)C1=O)CC2 (configuration not stated)	19%	15	2%	-2	-20%	3%
CCOc1ccc(/C=N/Nc2nc(C)cs2)c(O)c1	3.2µM*	-10	-7%	1	4µM*	18%
O=C(O)c1cccc(S(=O)(=O)N(Cc2ccccc2)c2cccc(C(F)(F)F)c2)c1	-7%	27	1%	9	?	-4%
Fc1ccc(OCc2nc(-c3ccncc3)n[nH]2)cc1	3%[7.66 µM]	-11	2%	8	-4%[7.66 µM]	1%
SMILES	HEK293 tox	KCNH2 3.1 block	GLP1R ag	hERG WT inh	GLP1R inv ag	GLS inhibitor
COc1ccccc1N1CCN(C(c2ccccc2)c2nnnn2CCc2ccccc2)CC1 (configuration not stated)	0%	1	0%	1	11µM*	7%
Cc1ccc(N/C(N)=N/c2nc(C)cc(N3CCCCC3)n2)c(C)c1	?	-97*	-3%	-14	?	-3%
CCc1cc(C(=O)NCC(c2cccs2)N2CCOCC2)sc1C (configuration not stated)	16%	0	4%	2	2%	-1%
Cc1ccc(C(=O)[C@H](C)CN2CCCCC2)cc1	nt	nt	-6%	nt	nt	3%
COc1ccc(NS(=O)(=O)c2c(C(=O)N3CCCCCC3)c(C)n(C)c2C)cc1	3%	-74*	-6%	9	?	20%
COc1cccc(C2C(C(=O)Nc3ccccc3OC)=C(C)Nc3nc4ccccc4n32)c1 (configuration not stated)	1%	nt	1%	nt	16%	-6%
c1ccc(Oc2nc(Oc3ccccc3)nc(N3CCOCC3)n2)cc1	5%	-16	-1%	-1	7.9µM*	1%
COCCNC(=S)N/N=C(\C)c1ccc2cc(OC)ccc2c1	3.2µM*	-2	?	10	?	19%
O=c1c2ccccc2c(C=NCCc2ccccc2)c(O)n1Cc1ccccc1	12%	-11	-19%	8	5µM*	7%
O=S(=O)(NC1CCCCC1N1CCCCC1)c1ccccc1 (configuration not stated)	-3%	6	5%	-2	-5%	0%
COC(=O)C1C(=O)C2=C(CC1C)NC(C)=C(C(=O)OC(C)C)C2c1ccc(C)o1 (configuration not stated)	2%	-14	-13%	2	-5%	4%
COc1ccc(NC(=O)Cn2c(=O)n(Cc3ccco3)c(=O)c3sc4ccccc4c32)cc1OC	1%	nt	1%	nt	0%	1%
O=C(O)CCCCNCc1ccccc1	10%	2	-5%	-10	11%	0%
Cc1nc(N2CCC(C)CC2)c2nnn(Cc3ccccc3)c2n1	3%	-2	21%	-4	10µM*	9%
O=C(Nc1ccc(/C=C/c2nc3ccccc3o2)cc1)c1cccc(C(F)(F)F)c1	8%	2	-1%	-3	3.2µM*	7%
COn1c(=O)c(=O)n(O)c2ccccc21	-6%	-3	2%	-2	16%	15%

Screening results as filed in PubChem.
